Assay [1] relates to MKL-1. The experiment in a line: qHTS assay to identify novel small-molecules to repurpose for Merkel cell carcinoma treatment (AID 1296009). Also: nearly all actives have a fitted effect of over 60% in size. Conditions: MCC and control cell lines, CellTiter-Glo viability, 72 h; series mostly up to 46 µM. The essentials: (§1)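 Cell viability measured by CellTiter-Glo following 72 hr compound treatment at 37 degree celsius, with NPC and MIPE libraries tested in 8- and 11-point concentration series.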

Assay [2] has as its system UISO. Described as above. Conditions: MCC and control cell lines, CellTiter-Glo viability, 72 h; series mostly up to 46 µM. The essentials: as §1
Assay [3] deals with WaGa. Described as above. The conditions noted are these: MCC and control cell lines, CellTiter-Glo viability, 72 h; series mostly up to 46 µM. In outline:
as §1
(In ATP-based viability assays light output follows the ATP content of the culture.)

The subject of assay [4] is C33A. Put plainly: Primary qHTS to identify gynecologic anti-cancer compounds using libraries of approved drugs and bioactive compounds (AID 1345084). Also: nearly all actives have a fitted effect of over 55% in size. The conditions noted are these: Gynecologic cancer cell panel viability, ATPlite luminescence, 48 h; series mostly up to 57.5 µM. The essentials: (§2)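 Cells, 1,000 per well, plated 16 h, then exposed 48 h at 37 C to compounds. Viability by ATPlite luminescence after 15 min at room temperature.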
In general terms: In qHTS, concentration-response curves come from the screen itself.

Assay [5] deals with CAOV3. The description is as above. Conditions: Gynecologic cancer cell panel viability, ATPlite luminescence, 48 h; series mostly up to 57.5 µM. In outline:
as §2

Assay [6] deals with CASKI. Described as above. Conditions: Gynecologic cancer cell panel viability, ATPlite luminescence, 48 h; series mostly up to 57.5 µM. The essentials:
as §2

Assay [7] relates to Es-2. Described as above. The conditions noted are these: Gynecologic cancer cell panel viability, ATPlite luminescence, 48 h; series mostly up to 57.5 µM. The essentials:
as §2

Assay [8] relates to HeLa. The assay is described as above. Conditions: Gynecologic cancer cell panel viability, ATPlite luminescence, 48 h; series mostly up to 57.5 µM. The essentials: as §2
The test system of assay [9] is Hek293T. Described as above. The conditions noted are these: Gynecologic cancer cell panel viability, ATPlite luminescence, 48 h, control line for the selectivity index; series mostly up to 57.5 µM. In outline: as §2
For assay [10], the system named is JEG-3. The assay is described as above. The conditions noted are these: Gynecologic cancer cell panel viability, ATPlite luminescence, 48 h; series mostly up to 57.5 µM. The essentials: as §2
Assay [11] deals with OV90. The description is as above. The conditions noted are these: Gynecologic cancer cell panel viability, ATPlite luminescence, 48 h; series mostly up to 57.5 µM. In outline:
as §2

The test system of assay [12] is PA-1. Described as above. Conditions: Gynecologic cancer cell panel viability, ATPlite luminescence, 48 h; series mostly up to 57.5 µM. In outline:
as §2

In assay [13] the test system is SKOV3. The description is as above. Conditions: Gynecologic cancer cell panel viability, ATPlite luminescence, 48 h; series mostly up to 57.5 µM. In outline:
as §2

For assay [14], the system named is Tov-21-G. Described as above. Conditions: Gynecologic cancer cell panel viability, ATPlite luminescence, 48 h; series mostly up to 57.5 µM. In outline:
as §2

Assay [15] deals with Tov112D. The assay is described as above. Conditions: Gynecologic cancer cell panel viability, ATPlite luminescence, 48 h; series mostly up to 57.5 µM. In outline: as §2
The nature of assay [16]: Drug repurposing screens with cells derived from glioblastoma tumor samples (AID 1345199). Also: nearly all actives have a fitted effect of over 40% in size. Conditions: GBM patient neurospheres viability, ATP luminescence, 48 h. The essentials: (§3)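 Primary testing used CD133+ neurospheres from four GBM patients, seven concentrations, 48 h exposure and ATP-based viability; confirmation added three slower-growing patient lines.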
Assay [17] has as its system astro. The assay is described as above. Conditions: viability, ATP luminescence, 48 h; series mostly up to 45.9 µM. In outline: as §3
Assay [18] has as its system MKL-2. The experiment in a line: qHTS assay to identify novel small-molecules to repurpose for Merkel cell carcinoma treatment (AID 1296009). Also: nearly all actives have a fitted effect of over 60% in size. The conditions noted are these: MCC and control cell lines, CellTiter-Glo viability, 72 h; series mostly up to 46 µM. The essentials:
as §1

Assay [19] has as its system NIH3T3. The assay is described as above. Conditions: MCC and control cell lines, CellTiter-Glo viability, 72 h; at 44.8 µM (top of the series) unless noted. In outline: as §1

SMILES strings stand for the structures. Inconclusive results are not listed. Values without a mark were called inactive. Activity calls are given as the source filed them. Calls follow the shape of the dose curve; as a rule, active = well fitted curve in the direction sought with a large enough effect; inconclusive = small, poorly fitted or top-dose-only effect, or another doubt; inactive = no such curve, though single readings can be large; an effect the other way counts as inactive or inconclusive.
% is scaled to controls: 0 for no effect and ±100 for the full control effect; potency is read from the fitted curve at half-maximal effect.

With `COc1cc(C(=O)NS(=O)(=O)c2ccccc2C)ccc1Cc1cn(C)c2ccc(NC(=O)OC3CCCC3)cc12`, the Potency result in assay [1], in assay [3], in [4], in assay [5], in assay [6] and in assay [7] was “inactive” throughout. Besides, the Potency result in [8], in assay [9], in assay [10], in [11], in assay [12] and in assay [13] was “inactive” in each case. In addition, the Potency result in assay [14], in assay [15] and in [17] was “inactive” throughout. Moreover, in assay [2], the Potency is 20.9 µM (active). Besides, the activity, negative = cell killing in assay [16] (at 45.9 µM (top of the series), tumour line B) was -14.2%; in [16] (at 45.9 µM (top of the series), tumour line D) it was -15.9%; in assay [16] (at 46.1 µM (top of the series), tumour line C), 5.07%.
Regarding `CN(C)CC(C)(C)CNc1nn2c(-c3ccccc3)nnc2cc1C1CCC1`, the Potency in assay [1] is 0.935 µM (active); in assay [3] it was 0.662 µM (active). Besides, the Potency entry in assay [4], in assay [5], in [6], in [7], in assay [8] and in assay [9] was “inactive” each time. The Potency result in [10], in assay [11], in assay [12], in assay [14] and in [15] was “inactive” in each case.
In the case of `C[C@]12CC[C@H](O)CC1=CCC1C2CC[C@]2(C)C(n3cnc4ccccc43)=CCC12` (stereo partly drawn), the Potency entry in assay [1], in assay [2], in assay [3], in assay [4], in [5] and in assay [6] was “inactive” in each case. Further, the Potency result in assay [7], in assay [8], in [9], in [10], in assay [11] and in [12] was “inactive” in each case. The Potency result in assay [13], in [14] and in [15] was “inactive” throughout.
For the molecule `C=CCn1c(=O)c2cnc(Nc3ccc(N4CCN(C)CC4)cc3)nc2n1-c1cccc(C(C)(C)O)n1`, the Potency in assay [1] is 0.662 µM (active); in [2] it was 3.72 µM (active); in assay [4] it was 1.41 µM (active); in [5], 3.55 µM (active); in assay [6], 3.16 µM (active); in assay [7], 1.26 µM (active). Also, the Potency in assay [8] was 0.708 µM (active); in assay [9], 0.631 µM (active); in [10], 3.55 µM (active); in assay [12], 1.58 µM (active); in [13], 0.447 µM (active); in assay [14] it was 0.631 µM (active). Moreover, the Potency in assay [15] was 2 µM (active).
In the case of `CCc1cc2c(cc1N1CCC(N3CCOCC3)CC1)C(C)(C)c1[nH]c3cc(C#N)ccc3c1C2=O`, the Potency entry in assay [1], in [2], in [3], in [4], in [5] and in assay [6] was “inactive” each time. For the same molecule, the Potency entry in assay [7], in assay [8], in [9], in assay [10], in assay [11] and in [12] was “inactive” in each case. Further, the Potency entry in assay [14] and in assay [15] was “inactive” in each case.
As for `O=C(NCCCNc1nc(Nc2cccc(NC(=O)N3CCCC3)c2)ncc1I)c1cccs1`, the Potency entry in [18] was “inactive”. Besides, the values for the Potency in assay [2] and in assay [3] were 16.6 µM (active) and 9.35 µM (active), respectively.
Turning to `CNC(=O)c1ccc(N2C(=S)N(c3cnc(C#N)c(C(F)(F)F)c3)C(=O)C23CCC3)cc1F`, the Potency in [18] is 26.4 µM (active); in assay [3], 9.35 µM (active). For the same molecule, in assay [19], the outcome was inactive. For the same molecule, the Potency result in assay [4], in assay [5], in [6], in [7], in [8] and in assay [9] was “inactive” in each case. The Potency entry in [10], in assay [11], in [12], in assay [13], in [14] and in assay [15] was “inactive” in each case.
Regarding `CN(C1CCc2c(c3ccccc3n2CC(=O)O)C1)S(=O)(=O)c1ccc(F)cc1` (stereo not drawn), the Potency result in assay [1], in [2], in assay [4], in [5], in [6] and in assay [7] was “inactive” in each case. Besides, the Potency entry in assay [8], in assay [9], in assay [10], in [11], in assay [12] and in [13] was “inactive” each time. Also, the Potency result in assay [14] and in assay [15] was “inactive” in each case. Besides, the molecule was classed as inactive in assay [19]. In assay [3], the Potency is 5.9 µM (active).
In the case of `Cc1c(NC(=O)OC[C@@H]2COCCN2)cn2ncnc(Nc3ccc4c(cnn4Cc4cccc(F)c4)c3)c12`, the Potency result in [1], in assay [3], in assay [4], in assay [7], in assay [8] and in assay [9] was “inactive” throughout. Further, the Potency result in [10], in [14] and in [15] was “inactive” throughout.
`CC(C)(C)OC(=O)Nc1ccc(-c2cc(C(=O)NCCCCCCC(=O)NO)no2)cc1`: the values for the Potency in assay [18], in [2] and in assay [3] were 2.96 µM (active), 10.5 µM (active) and 3.32 µM (active), respectively.
Turning to `CS(=O)(=O)c1ccc(-c2cnc(N)c(C(=O)Nc3ccccc3)n2)cc1`, the Potency result in [1], in [2], in assay [3], in assay [4], in assay [5] and in [6] was “inactive” throughout. The Potency entry in assay [8], in assay [9], in [10], in assay [11] and in assay [15] was “inactive” in each case. Further, in assay [14], the Potency was 8.91 µM (active).
Take `COC(=O)[C@]12CCC(C)(C)C[C@@H]1[C@@H]1C(=O)C=C3[C@@]4(C)C=C(C#N)C(=O)C(C)(C)[C@@H]4CC[C@@]3(C)[C@]1(C)CC2`: the Potency result in assay [1] was “inactive”. For the same molecule, the Potency in [17] is 3.16 µM (active).
As for `O=C(O)C1(Cc2cccc(Nc3nccs3)n2)CCC(Oc2cccc(Cl)c2F)CC1` (stereo not drawn), the Potency result in assay [18], in [4], in assay [6], in [7], in [9] and in [10] was “inactive” in each case. Also, in assay [11], the Potency result was “inactive”. Moreover, the Potency in assay [8] is 6.31 µM (active); in assay [15] it was 1 µM (active).

The values are drawn from PubChem BioAssay (NCATS).
